Screening results deposited in PubChem BioAssay by The Scripps Research Institute Molecular Screening Center.
Compounds with a hit are over-represented: about 5.7% of the library has one in this group of screens.
hcDAF-12 act: activators of H. contortus DAF-12 nuclear receptor; HEK293 hcDAF-12 lit1-tk-luc reporter, luminescence; 0% DMSO, 100% Δ7-dafachronic acid; activation, % at 6.8 µM; actives 1.4% (n = 370,000); AID 652067;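 active means activation above the mean of all tested compounds plus 3 SD, cut at about 5.5% in these data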;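 further: 100% = response to 3 µM Δ7-dafachronic acid high control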
ssDAF12 agonist: activators of S. stercoralis DAF-12 nuclear receptor; HEK293 ssDAF-12/GRIP1 lit1-tk-luc reporter, luminescence; % of 3 µM dafachronic acid response; activation, % at 6.8 µM; actives 1% (n = 370,000); AID 652126;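 active means activation above the mean over all tested compounds plus 3 SD, cut at about 0.9% in these data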;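 further: 0% = DMSO-only wells and 100% = 3 µM delta7-dafachronic acid wells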
DAX1 inh-1: inhibitors of human orphan nuclear receptor DAX1 (NR0B1) | P51843 | inhibition, % at 6.75 µM | AID 504766 | actives 0.99% (n = 340,000) | HEK293 Gal4-DAX1 luciferase reporter, luminescence;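 active means inhibition above the mean over all tested compounds plus 3 SD, cut at about 4.2% in these data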;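 further: 0% = DAX1-transfected cells with DMSO and 100% = empty-vector control cells with DMSO; inhibition shows as a rise in luminescence from relieved DAX1 repression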
hgDAF-12 ag: hgDAF-12 agonism, primary luciferase screen | HEK293 GAL4-hgDAF12 UAS-luciferase reporter, agonist luminescence; normalized to butyrate control | activation, % at 6.8 µM | actives 1.8% (n = 370,000);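 active means activation above a cutoff set at the mean of all screened compounds plus 3 SD, cut at about 10% in these data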;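 further: 0% = DMSO wells and 100% = sodium butyrate wells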
DAX1 inh-2: DAX1 (NR0B1) inhibition, primary screen. HEK293T StAR-luciferase reporter, SF-1/DAX-1 repression relief. inhibition, % at 6.8 µM. actives 1.1% (n = 370,000). AID 652010;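 active means inhibition above the mean over all tested compounds plus 3 SD, cut at about 3.6% in these data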;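 further: 0% = DAX-1 cells with DMSO and 100% = cells lacking DAX-1 with DMSO; higher inhibition means more luminescence from relief of DAX-1 repression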
AHR activator: activates the human aryl hydrocarbon receptor | AHR-responsive luciferase reporter cells, luminescence | P35869 | activation, % at 5 µM | actives 2.5% (n = 320,000); in the data active means activation above about 47%;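 further: 0% = vehicle wells and 100% = reference agonist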
hgDAF12 conf: confirmation of H. glycines DAF-12 agonists. actives 80% (n = 3,300). AID 743050. shares compounds with hgDAF-12 ag. activation, % at 6.8 µM. HEK293 GAL4-hgDAF12 luciferase reporter, agonist mode; percent of butyrate response;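 active means mean activation over triplicate wells above the hit cutoff derived from the earlier primary screen, cut at about 11% in these data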;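 further: 0% = DMSO low control and 100% = 2 mM sodium butyrate high control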
LXR ag 2: activates human LXR-beta, counter-screen for DAF-12 agonists; shares compounds with hgDAF-12 ag; HEK293 Gal4-LXR luciferase reporter, 24 h; activation, % at 6.8 µM; 3,300 tested, under 10 active;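 active means mean activation of the triplicate above a set limit carried over from the primary screen, none filed active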
Target sequence (P55055 whole entry, looked up, the tested form may be a part): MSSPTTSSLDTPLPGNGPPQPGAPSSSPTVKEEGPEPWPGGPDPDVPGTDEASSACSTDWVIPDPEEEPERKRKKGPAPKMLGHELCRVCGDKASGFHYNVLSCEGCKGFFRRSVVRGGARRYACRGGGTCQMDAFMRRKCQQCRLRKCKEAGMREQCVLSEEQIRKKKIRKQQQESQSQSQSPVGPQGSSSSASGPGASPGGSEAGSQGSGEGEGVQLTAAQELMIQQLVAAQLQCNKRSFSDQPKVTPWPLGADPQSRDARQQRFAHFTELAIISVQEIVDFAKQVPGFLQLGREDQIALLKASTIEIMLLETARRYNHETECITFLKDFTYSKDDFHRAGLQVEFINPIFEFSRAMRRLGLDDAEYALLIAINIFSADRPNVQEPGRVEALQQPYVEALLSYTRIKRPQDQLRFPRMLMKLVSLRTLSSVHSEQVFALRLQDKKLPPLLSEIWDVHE
Numbers without * were called inactive; / = no result given.

SMILES	hcDAF-12 act	ssDAF12 agonist	DAX1 inh-1	hgDAF-12 ag	DAX1 inh-2	AHR activator	hgDAF12 conf	LXR ag 2
CCN(CC(=O)NCc1ccc(Cl)cc1)C(=O)CNS(=O)(=O)c1ccc(NC(C)=O)cc1	-2	-1	0	1	0	8	/	/
COC(=O)[C@]12C=CCN1[C@@H](c1ccc(Cl)cc1)c1c(c3ccccc3n1S(=O)(=O)c1ccc(C)cc1)C2	1	0	/	5	0	/	/	/
C=CCN1C(=O)[C@@H](CC(=O)N2CCSCC2)[C@]2(C(=O)OC)CCCCC=C12	1	-2	/	17*	0	/	0	0
Cc1ccc2nc3sc(C(=O)N4CCN(C)CC4)cc3cc2c1	0	-2	/	2	/	/	/	/
COc1ccc(Nc2ncnc3ccc([N+](=O)[O-])cc23)c(OC)c1	-2	-2	-2	-1	0	21	/	/
CN1C(=O)C(O)(CC(=O)/C=C/c2ccco2)c2cc(Br)ccc21 (stereo not drawn)	3	0	-1	4	1	20	/	/
CS(=O)(=O)CCC(C(=O)Nc1ccc2c(c1)OCO2)N1Cc2ccccc2C1=O (stereo not drawn)	1	-2	1	2	1	12	/	/
Nc1c(Cl)ncnc1N/N=C/c1ccc(O)cc1	-1	-1	0	1	0	20	/	/
O=C(COC(=O)c1ccc(S(=O)(=O)N2CCCCC2)cc1)Nc1ccccc1	-1	-1	0	-1	-2	1	/	/
CN(Cc1ccccc1)C(=O)COC(=O)COc1ccc(C#N)cc1	-1	-1	1	-3	-1	0	/	/
Cc1ccc(-c2nc(C#N)c(NCc3ccco3)o2)cc1	1	0	3	14*	2	27	16*	0
COC(=O)C[C@H]1CC[C@@H]2[C@H](COc3ccc(NC(=O)c4ccccc4OC)cc3C(=O)N2C)O1	-2	0	/	15*	0	/	0	0
Cc1ccccc1Cn1cc(NC(=O)c2cc(-c3ccco3)on2)cn1	-1	-1	-3	39*	-1	57*	3	0
COc1ccc(-c2csc(N=C(N)N)n2)cc1	2	-1	1	16*	2	13	11*	0
COC(=O)[C@H](Cc1ccccc1)N[C@H](c1ccc(OC)cc1)[C@@H](O)Cc1ccccc1	1	-1	/	1	0	/	/	/
O=C(Nc1ccc(OC(F)F)c(Cl)c1)c1ccccn1	4	1.4*	5.2*	14*	4.5*	-2	17*	1
Cc1cc(C(=O)COC(=O)c2cc(Cl)ccc2N)c(C)n1Cc1ccco1	4	0	1	14*	3.7*	0	13*	1
Cc1ccc(-c2nnc(SCc3ccccc3F)o2)cc1	5.7*	1	3	16*	4	-8	15*	1
C/C(=N\NC(=O)CNC(=O)c1cccs1)c1ccc(Cl)c(Cl)c1	-1	-1	0	1	-1	18	/	/
CCc1ccc(-c2cc(C(=O)N/N=C/c3ccccn3)[nH]n2)cc1	4	0	4.5*	18*	2	41	3	0
O=C(COC(=O)c1ccccc1C(=O)c1ccccc1)NCc1ccc(F)cc1	-1	-1	0	16*	1	2	2	0
CCOc1ccc(NC(=O)Nc2ccc3nsnc3c2)cc1	1	-1	0	8	0	7	/	/
COc1ccc(CCNC(=O)CCNC(=O)N2CC(=O)Nc3ccccc32)cc1	0	-1	0	0	1	5	/	/
O=C(NCCN1CCOCC1)c1cc(-c2cccs2)on1	1	0	3	20*	-1	62*	29*	0
Fc1ccc(/C=N/Nc2nccnc2Cl)cc1	4	0	6.1*	14*	1	18	6	0
O=C(O)C(C(O)c1ccccc1)[n+]1ccccc1 (stereo not drawn)	-1	-1	1	0	0	2	/	/
Cc1cccc(C)c1OCc1cccc(C2Nc3ccccc3C(=O)N2Cc2ccco2)c1 (stereo not drawn)	-1	-2	/	4	/	/	/	/
Cc1cc(C)c(CN2CCN(C(=O)Cn3cnc4c(NCc5ccccc5)ncnc43)CC2)c(C)c1	-3	-2	-5	-4	-6	/	/	/
